USP7 block: inhibitors of human USP7 deubiquitinase; Q93009; purified USP7, Ub-rhodamine cleavage fluorescence; inhibition, % at 20 µM; 47,000 tested, 0.3% active; AID 1645854
USP17 inh: inhibitors of human USP17 deubiquitinase. A8MUK1. purified USP17, Ub-rhodamine cleavage fluorescence, 3 h. inhibition, % at 50 µM. 47,000 tested, 6.5% active. AID 1645855
USP8 block: blocks human USP8 ubiquitin-rhodamine cleavage; purified USP8, Ub-rhodamine cleavage fluorescence, 30 min; inhibition, % at 20 µM; 47,000 tested, 4.2% active; AID 1645853
USP10 inh: blocks human USP10 ubiquitin-rhodamine cleavage; Q14694; purified USP10, Ub-rhodamine fluorescence, 60 min; inhibition, % at 20 µM; 47,000 tested, 1.1% active
USP30 inh: blocks human USP30 ubiquitin-rhodamine cleavage; Q70CQ3; purified USP30, Ub-rhodamine cleavage fluorescence; inhibition, % at 25 µM; 47,000 tested, 5.3% active
USP28 block: blocks human USP28 ubiquitin-rhodamine cleavage | Q96RU2 | purified USP28, Ub-rhodamine cleavage fluorescence, 30 min | inhibition, % at 25 µM | 47,000 tested, 3% active | AID 1645857
* hit, by the source's call; i = inactive; nt = no result shown. Most compounds without a hit are left out; they make up all but 13% or so of the library. Rule as the data show it: active = inhibition above about 30%; inactive = the rest.

SMILES	USP7 block	USP17 inh	USP8 block	USP10 inh	USP30 inh	USP28 block
C=C(NC(=O)C(=C)NC(=O)c1ccc2c(n1)-c1coc(n1)C(=C)NC(=O)C(=C)NC(=O)c1nc(oc1C)C(=C)NC(=O)C(C(C)(C)O)NC(=O)C(=C)NC(=O)c1nc(oc1C)/C(=C/C)NC(=O)C(C(C)O)NC(=O)c1csc-2n1)C(N)=O (centres undefined)	10	36*	4	-10	-78	0
C=C(CCC=C(C)C)[C@H]1CC[C@]2(C)[C@@H]1CC[C@@H]1[C@@]3(C)CC[C@H](O)C(C)(C)[C@@H]3CC[C@]12C	0	11	6	3	2	4
CCN(CC)S(=O)(=O)c1cccc(NC(=O)c2ccc(OC(F)(F)F)cc2)c1	13	13	17	12	18	30*
COc1cccc(-c2cc3n(C)c(C)c(CCC(=O)NCc4ccccc4)c(=O)n3n2)c1	1	-4	-6	1	0	0
Cn1nccc1-c1cccc(-c2noc(CNC(=O)c3ccco3)n2)c1	-2	-20	-9	1	-26	18
O=C(Nc1ccc(F)cc1F)N1CCN(c2cc(-c3ccncc3)[nH]n2)CC1	9	nt	3	5	41*	13
Cn1c(=O)c2c(nc3n(-c4ccccc4F)c(-c4ccccc4)cn23)n(C)c1=O	2	39*	9	0	72*	2
Cc1cc(=O)n(CC(=O)Nc2cccc(F)c2)c(N2CCCC2)n1	-5	-7	4	-7	-7	1
O=S1(=O)C[C@H](NCc2ccccc2F)[C@@H](S(=O)(=O)c2ccccc2)C1	6	10	24	1	21	9
O=C(Nc1ccc(-c2cn3ccccc3n2)cc1)C1C=C2C=C(Br)C=CC2OC1=O (centres undefined)	5	25	5	5	49*	52*
CCC(=O)Nc1nc2cc(NC(=O)Nc3ccc(OC)c(OC)c3)ccc2s1	3	-4	-3	-3	-4	19
CCC(C(=O)Nc1cccc(OC)c1)n1c(=O)[nH]c2ccccc2c1=O (centres undefined)	0	-2	5	1	1	-2
O=C(CSc1nc2c(cnn2-c2ccccc2)c(=O)[nH]1)Nc1ccc(Cl)cc1F	-32	-26	80*	9	30*	15
CCN1CCN(C(=O)Cn2c(=O)[nH]c3c(-c4ccccc4)c[nH]c3c2=O)CC1	4	14	-1	0	19	7
O=C(CCc1nc2sc3c(c2c(=O)[nH]1)CCCCC3)Nc1ccc(F)cc1F	-30	-173	42*	-6	-263	-42
Cc1nccc(-c2sc(C3CCN(C(=O)Cc4nonc4C)CC3)nc2C)n1	8	7	-12	0	28	14
NC(=O)C1CCN(C(=O)c2ccc3c(=O)n(CCc4ccccc4)c(=O)[nH]c3c2)CC1	1	14	15	2	24	-52
CN(C(=O)Cn1c(=O)n(CCC(=O)N2CC=C(c3ccccc3)CC2)c(=O)c2ccccc21)C1CCCCC1	-7	18	14	3	27	20
COc1ccc(CNC(=O)CCN2C(=O)c3cccnc3Sc3ccccc32)cc1	3	18	20	-1	9	16
CC1CCN(c2cc(-n3cnc(C(=O)N4CCCC(C)C4)c3)ncn2)CC1 (centres undefined)	-9	1	-1	1	0	62*
Cc1nn(-c2ccc(Cl)cc2)c2[nH]c(=O)c(CNCCN(C)C)cc12	-4	0	53*	-9	-95	-31
CN(C(=O)Cn1cc(S(=O)(=O)N2CCCC2)ccc1=O)c1ccccc1	-1	-1	1	-1	5	-5
COC[C@H]1CCCN1C(=O)CC[C@H]1CNC(=O)[C@@H]2[C@@H](CCN2C2CCOCC2)N1C	-7	-38	40*	0	29	31*
COc1cc(C2C3(O)CC4C[C@]2(O)[C@](O)(C(=O)O4)[C@H]3C(=O)c2ccccc2)oc(=O)c1 (some centres undefined)	0	-2	1	-2	3	0
Cc1ccc(CNC(=O)Cc2nnc(-c3ccccn3)o2)cc1C	1	-2	-3	0	-8	-2
SMILES	USP7 block	USP17 inh	USP8 block	USP10 inh	USP30 inh	USP28 block
CS(=O)(=O)N1CCCc2cc(C(=O)Nc3ccc(Oc4ccccc4)cc3)ccc21	1	-14	5	8	-18	54*
Cn1c(=O)n(Cc2cccnc2)c(=O)c2cnc(-c3ccncc3)nc21	-3	-12	-24	0	-11	-5
O=C(Cn1cc(S(=O)(=O)Cc2ccccc2)c2ccccc21)NC1CCCCC1	-6	17	30*	-2	-179	-10
CC(=O)Nc1ccc(SCc2nc3ccccc3nc2C)cc1	1	5	39*	-1	-27	5
COc1ccc(NC(=O)Cn2cc(C(=O)c3ccc(F)cc3)c(=O)c3cc(C)ccc32)cc1OC	13	25	55*	21	-1	-14
Cc1ccc(CNC(=O)c2ccc(N3C(=O)C(C)CS3(=O)=O)cc2)cc1 (centres undefined)	6	9	-6	-1	7	5
Cc1ccc(Cn2c(=O)c3ccccc3n3c(CCC(=O)N4CCN(C(=O)c5ccco5)CC4)nnc23)cc1	-2	42*	0	0	17	7
CCOC(=O)CCCn1c(-c2ccccc2)cn2c3c(=O)n(C)c(=O)n(C)c3nc12	1	17	-78	-1	29	17
COc1ccc(/C=C/C(=O)NC(=NCCc2c[nH]c3cc(OC)ccc23)Nc2nc(C)cc(C)n2)cc1	0	-17	3	-2	-62	-37
Nc1ncnc(SCc2ccc(Cl)cc2)n1	nt	54*	8	7	23	4
CCCCn1c(=O)c(CCC(=O)OCC(=O)Nc2ccc3c(c2)OCCO3)nc2ccccc21	0	-12	-3	0	-4	62*
Cc1nc(N2CCCC2)ncc1-c1cc(=O)[nH]c(N2CCN(Cc3ccccc3)CC2)n1	4	6	15	2	14	11
CCN1CCN(c2ccc(NC(=O)c3ccc(OC)cc3)cn2)C1=O	2	22	12	2	9	45*
O=C(CCn1c(=O)c2sccc2n(Cc2ccc([N+](=O)[O-])cc2)c1=O)NCc1ccccc1	21	52*	61*	39*	50*	28
O=C1COc2ccc(C(=O)COC(=O)C3(c4ccc(F)cc4)CCCC3)cc2N1	-22	9	6	5	11	3
Cc1ccc(-c2nnn(CC(=O)N(c3ccc(C4CCCCC4)cc3)C(C(=O)NC3CCCCC3)c3ccc(F)cc3)n2)o1 (centres undefined)	6	33*	0	5	-18	-6
COC(=O)CSc1nnc(-c2ccccc2O)n1Cc1ccccc1	-1	-12	37*	2	20	10
Cc1ccccc1OCC(=O)Nc1ccc2c(c1)CN(C(=O)c1ccco1)CC2	-19	22	0	7	26	37*
Cc1cc(C)cc(NC(=O)c2c3c(nc4ccccc24)CCN(Cc2ccccc2)C3)c1	-36	-65	14	-4	-378	-61
CC(C)(C)c1nn(-c2ccccc2)c2[nH]c(=O)c(CNCc3ccc4c(c3)OCO4)cc12	8	26	80*	-1	-20	8
CCOc1ccccc1C1c2[nH]c3ccccc3c2C[C@H]2C(=O)N(CCN3CCOCC3)CC(=O)N12 (some centres undefined)	0	0	16	-4	-6	-5
NC(=O)c1cccc(NC(=O)c2cccc(Oc3ccccc3)c2)c1	-41	6	10	-3	-4	15
CCC1(C)Cc2c(sc3nc(SC(C)C)nc(NCCOC)c23)CO1 (centres undefined)	-3	-9	0	0	nt	nt

Source: PubChem
